The values that follow come from PubChem BioAssay (NCI).

This is part of a sample that, as a whole, favours compounds with a hit. Of some 83,000 tested, about 20% had one in any assay.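 Single-dose data. Exposure time 48 hours. Values below 10 considered active.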 Unmarked numbers belong to inactive results. Calls of active or inactive are those of the source.

Test systems include NCI-H23 lung; NCI-H226 lung; NCI-H322M lung; HOP-62 NSCLC; NCI-H460 lung; HOP-92 NSCLC; NCI-H522 lung; A549/ATCC NSCLC; 786-0 renal; COLO 205 colon; DU-145 prostate; K-562 leukemia; MALME-3M melanoma; MDA-MB-231 breast; RXF 393 renal; SF-268 CNS; SF-295 CNS; SF-539 CNS; UACC-257 melanoma; M14 melanoma.
Holding throughout (assay): NCI-60 one-dose screen, 48 h (100 = growth as untreated, 0 = no growth, -100 = all killed)
Holding throughout (details): 10 µM unless noted

On to `C#CCSc1nnnn1-c1ccccc1`, for which the growth with NCI-H23 lung is 97.9%; with NCI-H226 lung, 82.5%; in the assay with NCI-H322M lung, 98%; with HOP-62 NSCLC it was 105%; with NCI-H460 lung, 95.4%; with HOP-92 NSCLC, 50.5%. The growth was 92.9% in the assay on NCI-H522 lung; 64% in the assay with A549/ATCC NSCLC; 92% with 786-0 renal; 113% in the assay on COLO 205 colon; 79.1% in the assay on DU-145 prostate; 86% in the assay on K-562 leukemia. Further, the growth in the assay with MALME-3M melanoma was 104%; with MDA-MB-231 breast, 96%; with RXF 393 renal, 67.3%; in the assay with SF-268 CNS, 82.5%; in the assay with SF-295 CNS, 81.1%; with SF-539 CNS, 80.2%. For the same compound, the values for the growth in the assay on UACC-257 melanoma and in the assay on M14 melanoma were 94.4% and 104%, respectively.
As for `CCOC(=O)C(=O)CC(=O)c1ccccc1`, the growth in the assay on NCI-H23 lung is 95.4%; in the assay with NCI-H226 lung, 86.6%; in the assay with NCI-H322M lung, 94.5%; in the assay on HOP-62 NSCLC, 94.9%; with NCI-H460 lung, -12.5% (active); with HOP-92 NSCLC, 79.6%. The growth with NCI-H522 lung was 98.8%; with A549/ATCC NSCLC, 96.5%; in the assay on 786-0 renal it was 103%; with COLO 205 colon, 100%; in the assay on DU-145 prostate, 102%; in the assay with K-562 leukemia, 118%. Also, the growth is 100% with MALME-3M melanoma; 92.9% in the assay on MDA-MB-231 breast; 103% in the assay on RXF 393 renal; 96.7% in the assay on SF-268 CNS; 104% with SF-295 CNS; 100% in the assay with SF-539 CNS. The figures for the growth in the assay with UACC-257 melanoma and with M14 melanoma were 101% and 97.1%, respectively.
For `COc1ccc(C(=O)/C(=N/Nc2ccccc2)c2ccc(OC)cc2)cc1`, the growth in the assay on NCI-H23 lung was 89%; with NCI-H226 lung, 94.2%; with NCI-H322M lung it was 103%; in the assay with HOP-62 NSCLC, 102%; with NCI-H460 lung, 94.1%; in the assay on HOP-92 NSCLC, 82.1%. For the same compound, the growth was 79.3% in the assay on NCI-H522 lung; 85.4% in the assay with A549/ATCC NSCLC; 94.2% in the assay with 786-0 renal; 99.9% with COLO 205 colon; 115% in the assay with DU-145 prostate; 92.8% with K-562 leukemia. The growth with MALME-3M melanoma was 109%; with MDA-MB-231 breast, 82.7%; with RXF 393 renal it was 92.4%; with SF-268 CNS, 101%; with SF-295 CNS, 101%; in the assay on SF-539 CNS, 95.9%. Besides, the results for the growth with UACC-257 melanoma and in the assay on M14 melanoma were 111% and 102%, respectively.
For the compound `CC(c1ccccc1)N1C(=O)CSC1=S` (stereo not given), the growth in the assay with NCI-H23 lung is 51.2%; in the assay on NCI-H226 lung, 83.2%; in the assay with NCI-H322M lung, 74.9%; with HOP-62 NSCLC, 59.2%; with NCI-H460 lung, 0.475% (active); in the assay on HOP-92 NSCLC it was 47.5%. The growth in the assay on NCI-H522 lung was -14.2% (active); in the assay with A549/ATCC NSCLC, 78.8%; in the assay with 786-0 renal, 21.2%; with COLO 205 colon it was 1.28% (active); in the assay with DU-145 prostate, 26.9%; in the assay with K-562 leukemia, 5.61% (active). In addition, the growth with MALME-3M melanoma was 79.3%; with MDA-MB-231 breast, 29.9%; in the assay on RXF 393 renal it was -25% (active); with SF-268 CNS it was 24.9%; with SF-295 CNS, 101%; in the assay with SF-539 CNS, -59.7% (active). The growth in the assay on UACC-257 melanoma was 55.3%; with M14 melanoma it was 28.7%.
On to `NCC(O)C(O)C(O)C(O)CO` (stereo not given), for which the growth is 98.2% with NCI-H23 lung; 93.4% in the assay on NCI-H226 lung; 100% with NCI-H322M lung; 91.4% in the assay on HOP-62 NSCLC; 102% with NCI-H460 lung; 80.7% in the assay on HOP-92 NSCLC. The growth is 102% with NCI-H522 lung; 78.4% in the assay with A549/ATCC NSCLC; 99.2% in the assay on 786-0 renal; 101% in the assay on COLO 205 colon; 101% in the assay on DU-145 prostate; 103% in the assay on K-562 leukemia. Besides, the growth in the assay on MALME-3M melanoma was 90.5%; with MDA-MB-231 breast it was 91.9%; with RXF 393 renal it was 109%; in the assay on SF-268 CNS, 96.2%; in the assay with SF-295 CNS, 106%; in the assay on SF-539 CNS, 101%. Moreover, the growth in the assay on UACC-257 melanoma is 85%; with M14 melanoma, 93.9%.
`O=S(=O)(O)C(C(I)I)S(=O)(=O)O`: the growth in the assay on NCI-H23 lung is 95.4%; with NCI-H226 lung, 98.7%; in the assay on NCI-H322M lung it was 107%; with HOP-62 NSCLC, 109%; in the assay on NCI-H460 lung, 105%; in the assay on HOP-92 NSCLC, 106%. For the same compound, the growth in the assay with NCI-H522 lung is 108%; in the assay with A549/ATCC NSCLC it was 104%; in the assay with 786-0 renal, 110%; with COLO 205 colon, 110%; with DU-145 prostate, 106%; in the assay with K-562 leukemia, 105%. In addition, the growth was 107% in the assay on MALME-3M melanoma; 126% in the assay with MDA-MB-231 breast; 104% in the assay with RXF 393 renal; 100% in the assay on SF-268 CNS; 113% with SF-295 CNS; 99.8% in the assay on SF-539 CNS. In addition, the growth in the assay on UACC-257 melanoma was 102%; in the assay with M14 melanoma it was 109%.
With `COc1cc(N)c2ncccc2c1Cl`, the growth with NCI-H23 lung was 104%; in the assay with NCI-H226 lung, 96%; in the assay on NCI-H322M lung, 97.9%; with HOP-62 NSCLC it was 102%; with NCI-H460 lung it was 109%; in the assay with HOP-92 NSCLC, 101%. In addition, the growth in the assay with NCI-H522 lung is 81.8%; with A549/ATCC NSCLC it was 103%; with 786-0 renal, 95%; in the assay with COLO 205 colon, 116%; in the assay with DU-145 prostate, 119%; in the assay with K-562 leukemia it was 102%. In addition, the growth in the assay on MALME-3M melanoma is 113%; with MDA-MB-231 breast it was 96.2%; with RXF 393 renal, 96.5%; with SF-268 CNS, 106%; with SF-295 CNS, 101%; in the assay with SF-539 CNS it was 87.3%. Further, the growth was 109% with UACC-257 melanoma and 103% with M14 melanoma.
As for `CC(=O)C[n+]1ccc(C)cc1Sc1ccccc1C`, the growth with NCI-H23 lung is 91%; in the assay on NCI-H226 lung, 107%; in the assay on NCI-H322M lung, 102%; with HOP-62 NSCLC, 99.1%; with NCI-H460 lung, 104%; in the assay on HOP-92 NSCLC, 94.9%. The growth was 98.1% in the assay with NCI-H522 lung; 112% in the assay with A549/ATCC NSCLC; 93.5% in the assay with 786-0 renal; 116% in the assay on COLO 205 colon; 98.1% in the assay with DU-145 prostate; 102% with K-562 leukemia. In addition, the growth in the assay with MALME-3M melanoma is 102%; in the assay with MDA-MB-231 breast, 89.3%; in the assay with RXF 393 renal, 134%; in the assay with SF-268 CNS, 93%; in the assay on SF-295 CNS it was 96.8%; in the assay with SF-539 CNS, 88.5%. The growth was 97.8% in the assay with UACC-257 melanoma and 90.7% in the assay on M14 melanoma.
As for `Nc1cc2ccccc2c(O)c1O`, the growth in the assay with NCI-H23 lung was 54%; in the assay with NCI-H226 lung it was 81.2%; in the assay on NCI-H322M lung it was 89.1%; in the assay on HOP-62 NSCLC, 76.9%; in the assay on NCI-H460 lung it was 86.9%; in the assay on HOP-92 NSCLC, 83.9%. The growth in the assay with NCI-H522 lung is 45.3%; with A549/ATCC NSCLC, 96.9%; in the assay with 786-0 renal it was -32.2% (active); in the assay with COLO 205 colon, 56.5%; in the assay on DU-145 prostate, 92.7%; in the assay on K-562 leukemia it was 5.25% (active). Moreover, the growth in the assay with MALME-3M melanoma is -39% (active); in the assay with MDA-MB-231 breast, -19.9% (active); with RXF 393 renal it was -52.5% (active); in the assay on SF-268 CNS, 53.6%; with SF-295 CNS, 85%; in the assay on SF-539 CNS, 16.2%. For the same compound, the growth is 89.4% in the assay on UACC-257 melanoma and 93.3% with M14 melanoma.
As for `Nc1cccc2cccc(O)c12`, the growth in the assay with NCI-H23 lung is 90.6%; in the assay on NCI-H226 lung it was 96.1%; with NCI-H322M lung, 79.2%; in the assay on HOP-62 NSCLC, 104%; with NCI-H460 lung it was 86.5%; in the assay with HOP-92 NSCLC, 83.8%. For the same compound, the growth in the assay on NCI-H522 lung was 70.5%; in the assay on A549/ATCC NSCLC it was 106%; in the assay with 786-0 renal, 108%; in the assay with COLO 205 colon, 102%; in the assay on DU-145 prostate it was 99.1%; in the assay with K-562 leukemia, 89.5%. Further, the growth in the assay on MALME-3M melanoma is 75.2%; with MDA-MB-231 breast it was 65.7%; in the assay on RXF 393 renal, 90.6%; in the assay with SF-268 CNS it was 96.1%; in the assay on SF-295 CNS, 93.8%; in the assay on SF-539 CNS it was 109%. Moreover, the values for the growth in the assay with UACC-257 melanoma and with M14 melanoma were 100% and 96.7%, respectively.
With `Nc1nc(Cl)cc(Cl)n1`, the growth with NCI-H23 lung is 95.9%; in the assay on NCI-H226 lung, 101%; with NCI-H322M lung, 99%; in the assay with HOP-62 NSCLC, 85.2%; in the assay with NCI-H460 lung it was 106%; with HOP-92 NSCLC, 113%. Further, the growth with NCI-H522 lung was 81.9%; with A549/ATCC NSCLC, 81%; with 786-0 renal, 103%; with COLO 205 colon it was 96.8%; in the assay with DU-145 prostate it was 108%; with K-562 leukemia, 92.3%. For the same compound, the growth is 90.8% with MALME-3M melanoma; 114% with MDA-MB-231 breast; 102% in the assay on RXF 393 renal; 100% in the assay on SF-268 CNS; 106% in the assay with SF-295 CNS; 107% in the assay with SF-539 CNS. Moreover, the growth was 85.5% in the assay on UACC-257 melanoma and 96.4% with M14 melanoma.
